# Most compounds without a hit are left out; they make up all but 12% or so of the library.
# BAZ2B block: inhibitors of human BAZ2B bromodomain | AlphaScreen BAZ2B-H3K14Ac peptide displacement | Potency, µM (highest dose often 114 µM), for inactives: at the top dose activity change, negative = inhibition, hits mostly inhibitors | 360,000 tested, 4.4% active | AID 504333; note: % is set by controls: 0 for no effect and ±100 for the full control effect; nearly all actives have a fitted effect of over 60% in size
#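 AlphaScreen displacement of biotin-H3(5-23)K14Ac peptide (50 nM final) from BAZ2B (50 nM final) in PBS pH 7.4, 0.01% Tween-20; complex preformed 30 min RT, then compounds (top 110 uM) 30 min RT, beads 20 min dark.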
# PLK1 PBD block: inhibitors of human PLK1 polo-box domain binding; P53350; Plk1 PBD binding of FITC phosphopeptide, fluorescence polarization; Potency, µM, without a hit: max response, negative = inhibition, usual class: inhibitors; 360,000 tested, 2.8% active; note: series mostly up to about 57 µM; % is set by controls: 0 for no effect and ±100 for the full control effect; nearly all actives have a fitted effect of over 65% in size
# HP1b binding inh: HP1-beta chromodomain-methylated histone interaction inhibition; Potency, µM (doses to about 114 µM), for the others: at the highest dose activity change, negative = inhibition, hits mostly inhibitors; P83916; 390,000 tested, 0.56% active; AID 540317; AlphaScreen HP1-beta / biotin-H3K9me3 peptide binding; note: nearly all actives have a fitted effect of over 70% in size
# Target sequence (P83916 whole entry, looked up): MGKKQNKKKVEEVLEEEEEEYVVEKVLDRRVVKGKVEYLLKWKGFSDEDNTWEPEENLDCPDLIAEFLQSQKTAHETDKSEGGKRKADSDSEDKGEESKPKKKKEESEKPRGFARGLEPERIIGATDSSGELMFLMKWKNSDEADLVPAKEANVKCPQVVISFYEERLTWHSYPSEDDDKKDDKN
#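 AlphaScreen: HP1-beta (50 nM) preformed 30 min with biotin-H3(1-18)K9me3 peptide (50 nM) in PBS pH 7.4, 0.01% Tween-20. Compound added for 30 min at RT, then streptavidin donor/nickel chelate acceptor beads (10 ug/mL) for 30 min.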
# JMJD2A Tudor: blocks the human JMJD2A Tudor domain. O75164. AlphaScreen JMJD2A-Tudor / H3K4me3 peptide binding. Potency, µM (series often up to 114 µM), without a hit: at the top dose activity change, negative = inhibition, most hits filed as inhibitors. 390,000 tested, 4.4% active; note: % is set by controls: 0 for no effect and ±100 for the full control effect; nearly all actives have a fitted effect of over 50% in size
# G9a block: inhibitors of human histone lysine methyltransferase G9a | Potency, µM (titrated, usually from 102 µM), without a hit: at the top dose activity, negative = inhibition, most hits filed as inhibitors | 350,000 tested, 8.8% active | G9a H3K9 monomethylation, AlphaScreen, 2 h; note: % is set by controls: 0 for no effect and ±100 for the full control effect; nearly all actives have a fitted effect of over 75% in size
# Target sequence (Q96KQ7 913-1193 limits assumed): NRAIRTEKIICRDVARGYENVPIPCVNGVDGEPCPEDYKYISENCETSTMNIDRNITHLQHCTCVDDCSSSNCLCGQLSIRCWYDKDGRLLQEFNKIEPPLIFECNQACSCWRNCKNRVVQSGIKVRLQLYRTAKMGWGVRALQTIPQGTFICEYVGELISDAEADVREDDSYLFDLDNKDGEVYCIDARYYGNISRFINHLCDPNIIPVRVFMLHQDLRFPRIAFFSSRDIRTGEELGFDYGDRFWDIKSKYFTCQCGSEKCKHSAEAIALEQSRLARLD
#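 Compounds were preincubated with 20 nM G9a for 15 min, after which biotinylated H3K9 peptide (500 nM) and SAM (20 uM) started a 2 h room-temperature reaction. Monomethylated product was quantified by antibody-based AlphaScreen chemiluminescence.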
# Sfp inh: inhibitors of Bacillus subtilis Sfp phosphopantetheinyl transferase; Q9F4F7; Biochemical Sfp PPTase activity, qHTS; Potency, µM, inactives show largest response in the series, negative = inhibition, usual class: inhibitors; 310,000 tested, 3.5% active;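 note: the enzyme is Sfp with the accession as filed and its product quenches rhodamine fluorescence; 0% = enzyme reaction without inhibitor and -100% = no enzyme wells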
#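 Sfp 15 nM + cpd, 15 min RT; start w/ rhodamine-CoA 5 uM, BHQ-2-YbbR 12.5 uM (final); 50 mM Hepes pH 7.6, 10 mM MgCl2, 0.01% NP-40, 0.01% BSA; read 525/598 nm at 0 and 30 min.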
# * marks the source's active call; other numbers are inactive results; ? = inconclusive; . = no result given; [ ] = dose if it differs, or a comment. Calls come from the whole dose curve; as a rule, active = well fitted curve in the direction sought with a large enough effect; inconclusive = small, poorly fitted or top-dose-only effect, or another doubt; inactive = no such curve, though single readings can be large; an effect the other way counts as inactive or inconclusive. Potency is the fitted concentration of half-maximal effect.
SMILES,BAZ2B block,PLK1 PBD block,HP1b binding inh,JMJD2A Tudor,G9a block,Sfp inh
O=c1c2cc3c(cc2nc2sc(Nc4ccc(F)c(Cl)c4)nn12)OCO3,29%,.,48%,-2%,14%[59 µM],.
CC/C(C)=N/NS(=O)(=O)c1ccc(C)c([N+](=O)[O-])c1,2%,-4%,16%,-10%,?,?
Cc1ccc(OCCN2CCC2(C)C(=O)NCc2ccc(C(F)(F)F)cc2)cc1 (stereo not given),.,3%,.,.,.,.
CN(Cc1ccccc1)/C(=N/O)c1cccc(Cl)c1,-7%,1%,27%,-7%,0%,8%
Cc1ccc(NC(=O)CSc2nnc(-c3ccco3)o2)cc1,-9%,-3%,30%,1%,5%[59 µM],10%
CC(O)CNCCCOc1ccccc1OCc1ccccc1 (stereo not given),50µM*,-9%,-32%,3.2µM*,13µM*,-13%
Cc1nn(-c2ccccn2)c2c1C(c1c(F)cccc1Cl)C1=C(N2)c2ccccc2C1=O (stereo not given),8.9µM*,.,.,.,?,-27%
COCCCNc1nc2c(c(=O)[nH]c(=O)n2C)n1CC(O)COc1ccccc1C (stereo not given),-4%,24µM*,-5%,-30%,-20%,14%
COc1cc(CNCc2ccc(C)cc2)cc(OC)c1OC,71µM*,-10%,?,20µM*,28µM*,-22%
COc1ccc(NS(=O)(=O)c2ccc3c(c2)Cc2ccccc2-3)cn1,-37%,-5%,-5%,-30%,-11%[59 µM],71µM*
O=C(NC1CCCCC1)Oc1cc2oc(=O)sc2cc1Br,-19%,2.1µM*,1%,-27%,40µM*,16µM*
CCCCN(C(=O)c1cc(-c2ccncc2)nc2ccccc12)c1c(N)n(CC(C)C)c(=O)[nH]c1=O,.,-5%,31%,-15%,.,.
CCCCNC(=O)c1oc2ccc(S(=O)(=O)N3CCCC3)cc2c1C,9%,0%,21%,-8%,24%[59 µM],10%
CCOc1ccc(NC(=O)/C(C#N)=C/c2ccc(N3CCCC3)c(C)c2)cc1,2%,20%,17%,-9%,2%[59 µM],-8%
C/C=C(/C)C(=O)Nc1cccc(C2=NOC3(C2)C[C@H](C(N)=O)N(C(=O)Cc2ccc([N+](=O)[O-])cc2)C3)c1 (stereo not given in full),-5%,0%,31%,-10%,-4%[59 µM],10%
NC(=O)C1CCN(C2=C(Cl)C(=O)c3ccccc3C2=O)CC1,25µM*,27µM*,?,-29%,11µM*,18µM*
COc1ccc(OC)c(Nc2nc(NCCO)c3ccccc3n2)c1,50µM*,1%,-15%,45µM*,.,-20%
CCCCc1ccc(-c2nc(NC(=O)C3C4CCC(O4)C3C(=O)O)sc2C)cc1 (stereo not given),?,.,.,.,50µM*,1%
CC[C@H]1[C@@H]2C=C[C@@H]3[C@H]4C/C=C\C(=O)NCCC[C@@H]5NC(=O)C(=C5O)C(=O)CC[C@@H]4C[C@@H]3[C@H]2C[C@H]1C,.,.,.,.,37%[59 µM],-5%
C=CCc1c(OC)ccc2c1c(S(=O)(=O)c1ccc(C)cc1)cn2COC,-30%,-13%,23%,?,-6%,4%
O=c1c2c(-c3cccs3)csc2[nH]c(=S)n1-c1ccccc1,-32%,21µM*,-2%,-4%[57.1 µM],40µM*,5%
COC(=O)c1sc(NC(=O)Cc2cccs2)nc1C,-3%,-5%,11%,-9%,28µM*,14%
COc1cccc(C(=O)N2CCC(CCC(=O)Nc3cccc(C)c3)CC2)c1,2%,4%,30%,-2%,1%,16%
COCCN(C(=O)CC1OC(=O)c2ccccc21)c1c(N)n(Cc2ccccc2)c(=O)[nH]c1=O (stereo not given),0%,-3%,28%,-8%,4%[59 µM],.
CN(C)c1ccc(CNc2ncc(Br)cc2Br)cc1,14µM*,1%,-66%,20µM*,40µM*,-7%
SMILES,BAZ2B block,PLK1 PBD block,HP1b binding inh,JMJD2A Tudor,G9a block,Sfp inh
Cc1c(NC(=O)COC(=O)c2ccccc2Cl)c(=O)n(-c2ccccc2)n1C,1%,-7%,3%,-16%,4%,13%
Cc1ccccc1NC(=O)C1c2cccc[n+]2CC(=O)N1Cc1ccc2c(c1)OCO2 (stereo not given),-21%,-29%,15%,?,11µM*,-12%
Cc1ccsc1/C=C\C1=NCCCN1C,.,.,.,.,25%[21.5 µM],11%
Oc1ccc(-c2cn3ccccc3n2)cc1,-17%,-3%,48%,-17%,?,5%
CC1C(=O)N2CCCc3cc(S(=O)(=O)N(C)c4ccccc4)cc1c32 (stereo not given),56µM*,-19%,36%,-22%,.,-18%
Cc1ccc(S(=O)(=O)/N=S(/c2ccccc2)C(C)C)cc1 (stereo not given),-2%,11µM*,?,-32%,4.5µM*,18µM*
COc1cccc(CNC(=O)CCNC(=O)c2ccc(Br)o2)c1,-11%,13µM*,-1%,?,-4%[59 µM],16%
COc1cc(-c2ccc3ncnc(NCc4nc(C)cs4)c3c2)cc(OC)c1OC,.,.,.,-33%,.,.
CC1CCCC(N2CCN(C(=O)c3ccc([N+](=O)[O-])cc3)CC2)C1 (stereo not given),56µM*,-10%,?,22µM*,22µM*,-14%
COc1ccccc1C(=O)NCCC(=O)N1CCN(C(C)=O)CC1,8%,3%,38%,1%,-10%,.
O=C(O)c1ccccc1N=Nc1c(O)[nH]c2ccc([N+](=O)[O-])cc12,50µM*,?,71µM*,?,25µM*,-16%
O=S(=O)(c1ccc(SCc2ccccc2)nc1)N1CCCC1,71%,-1%,168%,113%,?,.
O=C(C1=C(O)C(=O)N(Cc2ccco2)C1c1cccc([N+](=O)[O-])c1)c1ccco1 (stereo not given),5%,-16%,-13%,50µM*,.,?
C=C(CCC12O[C@H](C(=O)O)[C@@](O)(C(=O)O)[C@](C(=O)O)(O1)[C@H](OC(=O)/C=C/[C@@H](C)C[C@@H](C)CC)[C@H]2O)[C@@H](OC(C)=O)[C@H](C)Cc1ccccc1,.,.,.,.,33%[59 µM],?
CCC(=O)N1CCc2cc(S(=O)(=O)NC(C(=O)Nc3cc(OC)cc(OC)c3)C(C)C)ccc21 (stereo not given),.,.,45%,-22%,6%[59 µM],.
COc1cc(CNCCc2ccccc2)ccc1OCC(N)=O,-8%,-8%,28%,-6%,-45%[59 µM],3%
Nc1cc(N)cc(C(=O)OCC(=O)Nc2cc(S(=O)(=O)N3CCCCC3)ccc2Cl)c1,25µM*,-5%,50µM*,35µM*,32µM*,16%
CC(=O)c1nnn(-c2cccc([N+](=O)[O-])c2)c1C,-17%,-6%,43%,7%,?,8%
COc1ccc(-c2noc(COc3ccc4c(c3)OCO4)n2)cc1,9%,3%,30%,-13%,17%[59 µM],10µM*
O=[S+]([O-])(c1ccc2c(c1)OCCO2)N1CCN([S+](=O)([O-])c2ccc(F)cc2Br)CC1,.,.,.,-10%,.,.
O=S(=O)(NCC1OCCc2ccccc21)c1ccc(S(=O)(=O)N2CCOCC2)cc1 (stereo not given),-9%,-8%,9%,-14%,-6%[59 µM],5%
N#C/C(=C\c1c[nH]c2ccccc12)C(=O)c1ccc(O)c(O)c1,.,.,.,.,18µM*,.
